Screening data deposited in PubChem by The Scripps Research Institute Molecular Screening Center.
FBW7 activator – activators of human E3 ligase FBW7; Q969H0; AID 1259310; 0.13% of 650,000 active; normalized activity (activation), % at 26.1 µM; AlphaScreen FBW7–phospho-cyclin E peptide binding, activator screen; in the data active = normalized activity above about 1.9%;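 also: purified mutant Fbw7 with reduced substrate affinity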
MITF inh – human MITF inhibition, primary screen; O75030; AlphaScreen MITF homodimerization, bead proximity signal; inhibition, % at 2.6 µM; 0.91% of 650,000 active; AID 1259374; in the data active = inhibition above about 50%
Target sequence (O75030 whole entry, looked up): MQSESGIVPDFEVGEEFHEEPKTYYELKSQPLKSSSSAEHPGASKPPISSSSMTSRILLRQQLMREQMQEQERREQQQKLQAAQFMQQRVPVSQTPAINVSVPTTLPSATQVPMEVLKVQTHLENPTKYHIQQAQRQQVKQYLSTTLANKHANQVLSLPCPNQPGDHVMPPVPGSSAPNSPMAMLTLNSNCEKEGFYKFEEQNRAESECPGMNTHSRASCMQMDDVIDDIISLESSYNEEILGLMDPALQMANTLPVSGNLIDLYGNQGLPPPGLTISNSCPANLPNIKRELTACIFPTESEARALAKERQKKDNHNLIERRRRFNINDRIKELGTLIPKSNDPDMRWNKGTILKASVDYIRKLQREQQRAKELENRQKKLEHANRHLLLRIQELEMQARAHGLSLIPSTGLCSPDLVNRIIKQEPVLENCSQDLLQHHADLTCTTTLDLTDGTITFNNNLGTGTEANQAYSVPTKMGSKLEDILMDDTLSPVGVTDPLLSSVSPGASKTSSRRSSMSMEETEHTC
GPR151 activ – activates the human receptor GPR151 | Q8TDV0 | PathHunter beta-arrestin GPR151 cells, luminescence | activation, % at 11.2 µM | 1% of 650,000 active; in the data active = activation above about 4.9%
TEAD-YAP inh – TEAD-YAP interaction inhibition. inhibition, % at 9.12 µM. HEK-TIYL cells, TEAD-Gal4/YAP UAS-luciferase luminescence. 1.4% of 640,000 active; in the data active = inhibition above about 32%
Large screens that a line does not name were inactive. A selection: hits, their analogues and other compounds. The true share with any hit is near 3.5%.

CN1CCN(C(c2ccc(N(C)C)cc2)c2nnnn2C2CCCC2)CC1 (stereo unspecified)	TEAD-YAP inh 51.2
CC1=NN(C(=O)c2csc3c2CCC(C)C3)C(O)(C(F)(F)F)C1 (stereo unspecified)	none
c1ccc2c(Nc3nccc(Nc4ccc(N5CCOCC5)cc4)n3)nccc2c1	TEAD-YAP inh 61.6
CCOc1ccc(C(=O)Nc2sc(C)c(C)c2C#N)cc1	none
COc1ccccc1N1CCN(CC(O)COc2ccc3ccccc3c2)CC1 (stereo unspecified)	none
OCCNc1nc(Nc2ccccn2)nc2c1ncn2-c1ccccc1	TEAD-YAP inh 34
Cc1ccc(N2C(=O)C(Cl)=C(Nc3cc(Cl)ccc3O)C2=O)cc1	TEAD-YAP inh 41.4
COc1cc(OC)cc(-c2nc(-c3ccccn3)no2)c1	none
COc1cc(C2CC(=O)c3c(ccc4ccccc34)N2)ccc1O (stereo unspecified)	none
Oc1ccc(CCNc2nc(NCc3cccnc3)nc3c2ncn3-c2ccsc2)cc1	none
CCc1ccc(S(=O)(=O)Nc2cccc(N3CCCS3(=O)=O)c2)cc1	TEAD-YAP inh 32.6
Cc1ccc(Cl)cc1NC(=O)CSc1nc2ccccc2[nH]1	none
Cc1[nH]n(-c2ccccc2)c(=O)c1/C=N/N/C(=N/c1ccccn1)c1ccccn1	MITF inh 52
O=C(Nc1nc2c(s1)CCCC2)c1ccccc1Cl	TEAD-YAP inh 45
COc1cc(Nc2nccn3c(-c4ccc(Cl)cc4)cnc23)cc(OC)c1OC	none
CC1CN(C(=O)Nc2ccccc2C(F)(F)F)CC(C)O1 (stereo unspecified)	none
COC(=O)C1=C(C)Nc2nnnn2C1c1ccc(C(C)C)cc1 (stereo unspecified)	none
CC(C)CC(C(=O)O)N1C(=O)/C(=C\c2ccco2)SC1=S (stereo unspecified)	MITF inh 58
O=C(Nc1ccc(Br)cc1)c1ccc(F)c(S(=O)(=O)NCC2CCCO2)c1 (stereo unspecified)	TEAD-YAP inh 50.1
O=C(NCCCN1CCCC1=O)c1ccnc(Nc2nccc3ccccc23)c1	none
COc1cc([N+](=O)[O-])ccc1N/C=C/C(=O)c1cccs1	TEAD-YAP inh 80
Cc1cccn2c(=O)c3cc(C(=O)NCc4cccnc4)c(=N)n(Cc4ccco4)c3nc12	none
COc1cc(NC(=O)COc2ccccc2C)cc([N+](=O)[O-])c1	none
O=C(Nc1ccc(Oc2ccccc2)cc1)c1ccc(F)c(S(=O)(=O)NCc2ccc(F)cc2)c1	TEAD-YAP inh 41.8
Cc1cccn2c(CN3CCOCC3)c(C(=O)N3CCCCC3)nc12	none
CC1CCC(C(C)C)C(OC(=O)Cn2c(-c3ccc(F)cc3)[n+](C)c3ccccc32)C1 (stereo unspecified)	TEAD-YAP inh 40
COCCNc1ccnc2c(-c3ccc(C(=O)NC4CC4)cc3)cnn12	none
CCOc1ccccc1C(=O)Nc1ccc(S(=O)(=O)Nc2nnc(CC)s2)cc1	none
COc1ccc(/C=C/c2cc(C(=O)O)c3ccccc3n2)cc1	TEAD-YAP inh 60
CCCCc1ccc(NC(=S)NN2CCOCC2)cc1	none
Fc1cc(-c2ccnc(Nc3ccc(-n4cnc(-c5ccc(Cl)cn5)n4)cc3)n2)cc(N2CCOCC2)c1	none
O=C(c1cc(-c2cccc(O)c2)on1)N1CCCCCC1	none
Oc1c(C=NC2CCCCCC2)sc2ccccc12	TEAD-YAP inh 38
CCn1c(=O)c(C(=O)Nc2ccc(C)cc2Br)c(O)c2ccccc21	none
O=C(NC1CCCCCC1)c1ccc(Cl)cc1Cl	TEAD-YAP inh 33
NC(=O)[C@@H]1CCCN1C1CCN(c2cccc(NC(=O)CCCc3ccccc3)c2)CC1	TEAD-YAP inh 39
COc1ccc(/C=N/Nc2ncnc3nc[nH]c23)cc1O	TEAD-YAP inh 37
C=CCNC(=O)c1cc2c(=O)n3cc(C)ccc3nc2n(CCC)c1=N	none
CC1=NN(c2ccccc2)C(=O)C1N=Nc1ccc(N(C)C)cc1 (stereo unspecified)	none
CCOC(=O)N1CCN(C(=O)CSc2nnc(-c3c[nH]c4ccccc34)n2CC)CC1	TEAD-YAP inh 35.8
CN(C)c1ccc(C2CC(c3c(-c4ccccc4)c4cc(Cl)ccc4[nH]c3=O)=NN2C(=S)NCc2ccccc2)cc1 (stereo unspecified)	none
Cc1ccc(N(CC(=O)NCc2ccccc2C)S(C)(=O)=O)cc1C	none
O=C1Nc2cc(C(=O)N3CCCCC3)ccc2Sc2ccccc21	none
CCOC(=O)c1cn2nc(N3CCCCC3)ccc2n1	TEAD-YAP inh 43
Nc1ncnc(N/N=C/c2ccc(O)cc2)c1[N+](=O)[O-]	TEAD-YAP inh 68
COc1ccc(-n2nc([N+](=O)[O-])c(=Nc3ccc(C)c(F)c3)n2O)cc1	none
C=CCn1c(=NC(=O)CN2C(=O)CCC2=O)sc2cc(Br)ccc21	none
CN(C)c1ccc2c(c1)OC(N)=C(C#N)C2c1ccc(C(F)(F)F)cc1 (stereo unspecified)	none
CC(C)n1cnc2c(NCc3nc4ccccc4[nH]3)nc(Nc3ccc(-n4ccnc4)cc3)nc21	TEAD-YAP inh 46.2
Cc1cccc(-c2noc(-c3ccc(C(C)(C)C)cc3)n2)c1	TEAD-YAP inh 49
O=C1CCCN1CCCNc1nc(Nc2ccc(C(F)(F)F)cc2)nc2c1ncn2-c1ccsc1	none
CCOC(=O)c1cnc2c(OC)cccc2c1NCCCN(CC)CC	TEAD-YAP inh 83
CSc1cnn(-c2ccccc2)c(=O)c1SC	FBW7 activator 1.9
COc1ccccc1C(=O)N1CCN(C(=O)c2ccncc2)CC1	none
CN(C)S(=O)(=O)Nc1ccc(OCc2ccccc2)cc1	FBW7 activator 1.9
CC(=O)N[C@H]1[C@H](Oc2ccc(Cl)cc2Cl)O[C@H](CO)[C@@H](O)[C@@H]1O	none
Nc1c(Br)cc2c(c1Br)C(=O)c1ccccc1C2=O	none
CCCCN1C(=O)c2cccc3c(N)ccc(c23)C1=O	none
CN(CC1CCCCO1)C(=O)CCc1nnc(C2CCCCC2)o1 (stereo unspecified)	none
O=C(O)CCC(=O)n1c(/C=C/c2ccccc2)nc2ccccc21	TEAD-YAP inh 83
COC(=O)C1=C(C(=O)OC)SC(=C2C(=S)C(C)(C)N(C(=O)c3ccccc3-c3ccccc3)c3cc(C)ccc32)S1	MITF inh 60.7
CCN(CC)c1ccc(C(NC(=O)C(C)C)c2ccc3cccnc3c2O)cc1 (stereo unspecified)	TEAD-YAP inh 74
COc1ccc(C2C(C#N)=C(N)Oc3ccc4ccccc4c32)cc1OC (stereo unspecified)	none
NC(=O)c1ccc(-c2nc(N)c3ncn(-c4ccccc4)c3n2)cc1	TEAD-YAP inh 55.5
Cc1ccc2sc(NC(=O)/C=C/C(=O)O)nc2c1	none
Cc1cc(NC(=O)c2ccccc2)n(-c2nc3ccccc3[nH]2)n1	none
CC(C)N(CCC#N)S(=O)(=O)c1cccc2nsnc12	none
COC(=O)C(C)OC(=O)c1ccc(Cl)c([N+](=O)[O-])c1 (stereo unspecified)	FBW7 activator 3.0
c1cc(-c2ocnc2-c2ccc3cn[nH]c3c2)cc(Nc2ccc(N3CCOCC3)cc2)n1	TEAD-YAP inh 58
c1ccc(Nc2nc(N3CCc4ccccc4C3)nc3c2ncn3C2CCCCC2)cc1	TEAD-YAP inh 32
